Assay results: PubChem BioAssay AID624305 (National Center for Advancing Translational Sciences (NCATS), 2012)
Results filed as inconclusive are left out. Unmarked numbers belong to inactive results. Calls of active or inactive are those of the source. Calls come from the whole dose curve; as a rule, active = well fitted activation curve with a large enough effect; inconclusive = small, poorly fitted or top-dose-only effect; inactive = no such curve, though single readings can be large or run the other way.

Assay: qHTS assay for re-activators of p53 using a Luc reporter: Hit Validation; note: nearly all actives have a fitted effect of over 75% in size; for activation: 0% is about no effect
Conditions: p53-responsive luciferase reporter cells, luminescence, H1299 line expressing heat-sensitive Ala138Val p53; series mostly up to 46.1 µM; activation: at the top concentration
How it was run: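 H1299 (p53-null) cells stably carrying p53-A138V and a BP100-luciferase reporter, 1000 cells/well, treated 24 h at 37 deg C. Compounds at several concentrations, 1:5 dilution; nocodazole control; luminescence read after 10 min with detection reagent.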
Potency is the fitted concentration of half-maximal effect.

Row | SMILES | activation | Potency
1 | c1ccc2cc3c(NCCN4CCOCC4)ccnc3cc2c1 | 11.5% | –
2 | COc1ccc(-c2coc3cc(O[C@@H]4O[C@H](CO)[C@@H](O)[C@H](O)[C@H]4O)ccc3c2=O)cc1 | – | 2.91 µM (active)
3 | COc1cccc(-c2nc3cc(C)ccc3o2)c1 | – | 0.411 µM (active)
4 | CN1CCN(C(=O)CCCN2C(=O)/C(=C/c3ccc(Cl)cc3)SC2=S)CC1 | – | 9.2 µM (active)
5 | Cc1cccc(Nc2cc(=O)[nH]c(=O)[nH]2)c1C | 0% | –
6 | COCC(C)NC(=O)C1CC(=O)N(c2ccc(C)cc2)C1 (configuration not stated) | -21.3% [at 9.22 µM] | –
7 | CC(=O)c1ccc(Nc2ncnc3c2oc2ccccc23)cc1 | – | 1.64 µM (active)
8 | CC1Cc2ccccc2N1C(=O)COC(=O)C1(c2ccccc2F)CCCC1 (configuration not stated) | 80.2% | –
9 | Cc1ccc2cc(CCNC(=O)c3ccco3)c(=O)[nH]c2c1C | – | 2.31 µM (active)
10 | Clc1cccc(N/N=C(\Cc2nc3ccccc3[nH]2)c2ccccc2)c1 | 20.3% | –
11 | Cc1ccc(C(=O)Nc2ncc3c(n2)CC(c2ccco2)CC3=O)cc1 (configuration not stated) | 31.8% | –
12 | O=C(Nc1ccc2c(c1)CCC2)c1ccccc1F | – | 0.366 µM (active)
13 | c1ccc(-c2cn3nc(-c4ccccc4)cnc3n2)cc1 | – | 0.92 µM (active)
14 | CCOC(=O)N(Cc1ccccc1)C(C(=O)O)C(C(=O)O)N(Cc1ccccc1)C(=O)OCC (configuration not stated) | -2.08% | –
15 | CC(=O)N(C)c1ccc(NC(=O)CCN2C(=O)c3ccccc3C2=O)cc1 | -0.521% | –
16 | C/C(CC(C)C)=N\NC(=O)Nc1ccccc1 | 29.2% | –
17 | COc1ccc(-c2nsc3c(N4CCCC4)ncnc23)cc1 | – | 0.092 µM (active)
